Screen size: about 50,000 compounds; about 800 (1.6%) showed an effect of 50% or more. The sample holds strong results, similar compounds and a random draw of the others, so the mix is not that of the screen.
These compounds were tested against Bcl-2-like protein 10 (Homo sapiens) (UniProt Q9HD36) (assay: TR3 peptide-Bcl-B binding displacers, biochemical primary FP assay, phenotype converters (AID 1240;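 also: 0% = Bcl-B with tracer peptide and DMSO and 100% = tracer peptide lacking Bcl-B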)). Conditions: GST-Bcl-B / FITC-TR3 peptide fluorescence polarization; stronger effect = higher value; compound at 3.75 mg/L.
Sequence of Bcl-2-like protein 10 (Homo sapiens) (Q9HD36 whole entry, looked up): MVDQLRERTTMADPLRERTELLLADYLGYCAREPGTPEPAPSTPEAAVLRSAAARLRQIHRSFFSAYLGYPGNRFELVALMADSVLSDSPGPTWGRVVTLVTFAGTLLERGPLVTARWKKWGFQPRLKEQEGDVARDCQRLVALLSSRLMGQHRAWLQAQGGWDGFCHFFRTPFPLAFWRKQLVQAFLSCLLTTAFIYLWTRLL

Point of comparison: `COc1ccc(OC)c(/C=C(/C#N)C(=O)Nc2cccc(Br)c2)c1`, displacement 100%. Against it:
- COc1cc(CNc2ccc(Br)cc2C)cc(OC)c1OC — lower, 13.2%
- Cc1ccc(C(=O)Nc2cc(-c3cccc(C)c3)[nH]n2)cc1 — lower, 6.2%
- O=C1/C(=C\c2cccc(C(F)(F)F)c2)SC(=S)N1Cc1ccccc1 — lower, 11%
- Cc1cc(Br)cc2c1NC(=O)C21OCCO1 — lower, -4.3%
- Cc1nnc(C)n1/N=C/c1ccc(O)c(O)c1 — lower, 15.9%
- COc1ccccc1CNC(=O)C/C(C)=N/NC(=O)C(=O)NC(C)C — lower, -14.6%
- N#C/C(=C/c1ccc(C(=O)O)cc1)C(=O)Nc1cccc(Br)c1 — lower, -2.2%
- N#C/C(=C\c1c[nH]c2ccccc12)C(=O)Nc1ccc(F)cc1 — lower, 15.3%
- Cc1[nH]c2ccccc2c1/C=C(/C#N)C(=O)Nc1cccc(Br)c1 — lower, -17.5%
- N#C/C(=C/C=C/c1ccco1)C(=O)Nc1cccc(Br)c1 — lower, 59.3%
- CSc1ccc(/C=C(\NC(=O)c2ccc(C)cc2)C(=O)Nc2cccc(C)c2)cc1 — lower, -2.7%
- N#C/C(=C/c1ccc(O)cc1)C(=O)Nc1cccc(Br)c1 — lower, -32.7%
- N#C/C(=C/c1c[nH]c2ccccc12)C(=O)Nc1cccc(Br)c1 — lower, 90.7%
- N#C/C(=C/c1ccc(Cl)cc1)C(=O)Nc1cccc(Br)c1 — lower, -9.8%
- CSc1ccc(/C=C(\NC(=O)c2ccc(C)cc2)C(=O)Nc2cccc(F)c2)cc1 — higher, 127%
- CC(=O)c1cccc(NC(=O)/C(=C\c2ccc(Br)cc2)NC(=O)c2ccc(C)cc2)c1 — lower, 2.4%
- Cc1ccc(/C=C(/C#N)C(=O)Nc2cccc(Br)c2)o1 — lower, -37.3%
- CN(C)c1ccc(/C=C(/C#N)C(=O)Nc2cccc(Br)c2)cc1 — lower, 53.8%
- CCOc1ccc(N2C(=O)NC(=O)/C(=C\c3ccc(-c4ccccc4C(=O)O)o3)C2=O)cc1 — lower, 14.1%
- CCN(Cc1ccccc1)C(=O)c1ccccc1[N+](=O)[O-] — lower, -11.3%
- CC(C)c1ccc(C2OC3(C(=O)c4ccccc4C3=O)C3C(=O)N(c4ccc(Cl)c(Cl)c4)C(=O)C23)cc1 (centres undefined) — lower, 4.5%
- O=c1c(Oc2ccccc2Br)c(C(F)(F)F)oc2cc(O)ccc12 — lower, 3%
- COc1ccc(NC(=O)CN(c2ccccc2Cl)S(C)(=O)=O)cc1OC — lower, 3.6%
- CCOc1cc(/C=C2\C(=O)NC(=O)N(c3ccc(Cl)cc3)C2=O)cc(Cl)c1OCC(=O)O — lower, -2.8%
- Cc1cc(C)c(C(=O)/C(=C/c2ccc(I)cc2)c2ccccc2)c(=O)[nH]1 — lower, -1.1%
- Cc1cccc(C(=O)NNC2=CC(=O)CC(C)(C)C2)c1O — lower, 37.5%
- COc1ccc(/C=C(/C#N)C(=O)Nc2cccc(Br)c2)c(OC)c1 — lower, -8.7%
- COc1ccc([N+](=O)[O-])cc1-c1ccc(/C=C(/C#N)C(=O)Nc2cccc(Br)c2)o1 — lower, 7.6%
- COc1cc([N+](=O)[O-])ccc1-c1ccc(/C=C(/C#N)C(=O)Nc2cccc(Br)c2)o1 — lower, 92.4%
- COc1ccc(Cl)cc1/C=C(/C#N)C(=O)Nc1cccc(Br)c1 — lower, 14.8%
- N#C/C(=C/c1ccc(C#N)cc1)C(=O)Nc1cccc(Br)c1 — lower, -8.5%
- N#C/C(=C\c1ccc(-c2ccccc2[N+](=O)[O-])o1)C(=O)Nc1cccc(Br)c1 — lower, -6.3%
- CSc1ccc(/C=C(/C#N)C(=O)Nc2cccc(Br)c2)cc1 — lower, 80.3%
- N#C/C(=C/c1ccc(F)cc1)C(=O)Nc1cccc(Br)c1 — lower, -19.5%
- C=CCOc1ccc(/C=C/C(=O)c2ccc(Cl)cc2)cc1 — lower, -2.1%
- O=C(NCc1ccccc1)c1nn2c(c1Cl)NC(c1ccc(Cl)cc1)CC2C(F)(F)F (centres undefined) — lower, 1.1%
- O=C(NCc1ccccc1)C(O)(c1ccc(F)cc1)c1ccc(F)cc1 — lower, -12.1%
- CSc1ccc(CN2CCN(C(=O)c3ccco3)CC2)cc1 — lower, -13.1%
- O=[N+]([O-])c1ccc(F)c(NS(=O)(=O)c2cc(Cl)ccc2Cl)c1 — lower, -1.9%
- Cc1cc(NC(=O)c2cccc(F)c2)ccc1NC(=O)c1ccccc1 — lower, -3.3%
- O=C1NC(=Nc2ccc(Br)cc2)S/C1=C\c1ccc(O)cc1 — lower, 10%
- COc1ccc(N=C2NC(=O)/C(=C/c3ccc(N(C)C)cc3)S2)cc1 — lower, 84.9%
- O=C1NC(=Nc2ccc(Br)cc2)S/C1=C\c1ccc2c(c1)OCO2 — lower, 68.8%
- O=C1NC(=Nc2ccc(O)cc2)S/C1=C\c1ccc(Cl)cc1 — lower, 0.3%
- COc1ccc(/C=C2/SC(=Nc3ccc(O)cc3)NC2=O)cc1 — lower, -15.9%
- O=C1NC(=Nc2ccc(F)cc2)S/C1=C/c1ccc(Br)cc1 — lower, 8%
- CN(C)c1ccc(/C=C2\SC(=Nc3ccc(O)cc3)NC2=O)cc1 — lower, 50.9%
- Cc1ccc(/C=C2\SC(=Nc3ccc(O)cc3)NC2=O)cc1 — lower, 0.1%
- COc1ccc(N=C2NC(=O)/C(=C/c3ccc(Cl)cc3)S2)cc1 — lower, 10.7%
- COC(=O)c1c(C)oc2ccc(OCc3cccc(Br)c3)cc12 — lower, 9.3%
- CCC(=NCc1ccccc1)c1c(C(F)(F)F)[nH]n(-c2nc3ccccc3s2)c1=O — lower, -13.5%
- Cc1ccc(N2NC(=O)/C(=C/C=C/c3ccccc3)C2=O)cc1C — lower, 8.4%
- Cc1ccc(Cl)cc1NC(=O)C(=O)NCc1ccco1 — lower, -13.4%
- CCOC(=O)c1c(-c2ccc(C)cc2)csc1NC(=O)C(C)(C)C — lower, 7.5%
- Cc1c(C(=O)NCCc2ccccc2)cccc1[N+](=O)[O-] — lower, -8%
- CN(C)c1ccc(N/C(N)=N/c2nc(C(F)(F)F)cc(=O)[nH]2)cc1 — lower, -5.8%
- N/C(=N/N=C/c1ccc2c(c1)OCO2)c1ccccn1 — lower, -7.7%
- O=C(c1ccccc1)N1CC(=O)N2CCc3ccccc3C2C1 (centres undefined) — lower, 1%
- O=C1/C(=C/c2ccccc2)SC(=S)N1c1ccccc1Cl — lower, -7.4%
- COc1cccc(C2NC(=O)NC(C)=C2C(=O)Nc2ccccc2C)c1 (centres undefined) — lower, 4.3%
- CCOC(=O)C1=C(C)N=c2s/c(=C\c3ccc(I)cc3)c(=O)n2C1c1ccc(OC)c(OC)c1 (centres undefined) — higher, 111%
- CCOC(=O)C1=C(C)N=c2s/c(=C\c3ccc(C(=O)O)cc3)c(=O)n2C1c1ccc(OC)c(OC)c1 (centres undefined) — lower, -22.8%
- CCOC(=O)C1=C(C)N=c2s/c(=C\c3cc4c(cc3Cl)OCO4)c(=O)n2C1c1cccs1 (centres undefined) — lower, -8.9%
- C=CCOc1ccc(/C=c2/sc3n(c2=O)C(c2ccc(OC)c(OC)c2)C(C(=O)OC)=C(C)N=3)cc1 (centres undefined) — higher, 106%
- CCOC(=O)C1=C(C)N=c2s/c(=C\c3ccc(NC(C)=O)cc3)c(=O)n2C1c1ccc(OC)cc1 (centres undefined) — higher, 116%
- COC(=O)C1=C(C)N=c2s/c(=C\c3ccc(Cl)cc3)c(=O)n2C1c1ccc(OC)c(OC)c1 (centres undefined) — lower, 9.9%
- COC(=O)C1=C(C)N=c2s/c(=C/c3ccc(F)cc3)c(=O)n2C1c1ccc(OC)cc1 (centres undefined) — lower, 5.7%
- CCOC(=O)C1=C(C)N=c2s/c(=C\c3ccc(N(C)C)cc3)c(=O)n2C1c1ccc(OC)c(OC)c1 (centres undefined) — lower, -38.5%
- CCOC(=O)C1=C(C)N=c2s/c(=C\c3ccc(NC(C)=O)cc3)c(=O)n2C1c1ccccc1 (centres undefined) — lower, -24.8%
- CCOC(=O)C1=C(C)N=c2s/c(=C\c3cn(C)c4ccccc34)c(=O)n2C1c1cccs1 (centres undefined) — lower, 11.5%
- COC(=O)C1=C(C)N=c2s/c(=C\c3ccccc3Cl)c(=O)n2C1c1cccs1 (centres undefined) — lower, 84.9%
- CCOC(=O)C1=C(C)N=c2s/c(=C\c3ccc(OC)cc3)c(=O)n2C1c1ccc(OC)cc1 (centres undefined) — lower, -5.7%
- CCOc1ccc(C(=O)Nc2cc(OC)ccc2OC)cc1Br — lower, -9%
- COc1ccc(C(=O)N2CCN(c3cccc(C)c3C)CC2)c(OC)c1 — lower, -4.4%
- CCN(CC)c1ccc(N2C(=O)/C(=C/C=C/c3ccccc3)SC2=S)cc1 — lower, -4.2%
- CCCOC(=O)c1c(NC(=O)c2c(-c3ccccc3)noc2C)sc2c1CCCCC2 — lower, -7.2%
- COc1ccc(CN2CCN(C3CCC(c4ccccc4)CC3)CC2)c(OC)c1OC (centres undefined) — lower, -12%
- CC(C)OC(=O)c1c(-c2ccc(F)cc2)csc1N — lower, 1.3%
- COc1ccc(N2C(=O)/C(=C\C(Br)=C\c3ccccc3)SC2=S)cc1 — lower, 5.6%
- CCOC(=O)C1=C(C)N=c2s/c(=C\c3ccccc3Cl)c(=O)n2C1c1ccc(OC)c(OC)c1 (centres undefined) — higher, 106%
- CCOC(=O)C1=C(C)N=c2s/c(=C\c3ccc(N(CC)CC)o3)c(=O)n2C1c1ccc(OC)c(OC)c1 (centres undefined) — lower, -25%
- CCOC(=O)C1=C(C)N=c2s/c(=C\c3ccccc3F)c(=O)n2C1c1ccc(OC)c(OC)c1 (centres undefined) — lower, 6.3%
- CCOC(=O)C1=C(C)N=c2s/c(=C\c3cc(Br)c(O)c(OC)c3)c(=O)n2C1c1ccc(OC)c(OC)c1 (centres undefined) — lower, -85.1%
- CCOC(=O)C1=C(C)N=c2s/c(=C\c3ccc(NC(C)=O)cc3)c(=O)n2C1c1ccc(OC)c(OC)c1 (centres undefined) — lower, 88.9%
- CCOC(=O)C1=C(C)N=c2s/c(=C\c3ccccn3)c(=O)n2C1c1ccc(OC)c(OC)c1 (centres undefined) — lower, 42.1%
- CC(=O)N(c1ccccc1)c1c(F)c(F)c(F)c(F)c1F — lower, -8.8%
- O=C(COc1ccc(Cl)cc1Br)Nc1ccc2c(c1)OCCO2 — lower, 1.8%
- CCOC(=O)c1conc1-c1ccc(SC)cc1 — lower, 6.5%
- COc1ccc(CN2CCN(Cc3cc(Br)ccc3O)CC2)c(OC)c1 — lower, 1.4%
- COc1cc(C(=O)N2CCN(Cc3cccc(C(F)(F)F)c3)CC2)cc(OC)c1OC — lower, 3.1%
- Cc1ccc2nc(-c3ccc(NC(=O)c4ccc5c(c4)OCCO5)cc3)sc2c1 — lower, 73.2%
- CCOc1ccc(C(=O)Nc2ccc(-c3nc4ccc(C)cc4s3)cc2)cc1 — lower, 13.3%
- O=C(Nc1ccc(O)c(-c2nc3ccccc3s2)c1)c1ccc2c(c1)OCCO2 — lower, 82.5%
- O=C(Nc1cccc(-c2nc3ccccc3s2)c1)c1ccc2c(c1)OCCO2 — lower, 5.6%
- O=C(Nc1ccc(-c2nc3ccccc3s2)c(O)c1)c1ccc2c(c1)OCCO2 — lower, -3.8%
- CC(=O)Nc1ccc(-c2nc3ccc(C)cc3s2)cc1 — lower, -3.9%
- O=CN1N=C(c2ccccc2)CC1(O)C(F)(F)F (centres undefined) — lower, 13.4%
- CCc1ccc(NC(=O)CC2Nc3ccccc3NC2=O)cc1 (centres undefined) — lower, -35.7%
- O=C(CC1Nc2ccccc2NC1=O)Nc1ccc(Br)cc1 (centres undefined) — lower, -5.1%
- CCOC(=O)c1c(NC(=O)CC2Nc3ccccc3NC2=O)sc2c1CCCC2 (centres undefined) — higher, 130%
- COC(=O)c1ccc(NC(=O)CC2Nc3ccccc3NC2=O)cc1 (centres undefined) — higher, 108%
- CCOC(=O)c1c(NC(=O)CC2Nc3cc(C)c(C)cc3NC2=O)sc2c1CCCC2 (centres undefined) — lower, 48.8%
- CCOC(=O)c1c(NC(=O)CC2Nc3ccccc3NC2=O)sc(C)c1C (centres undefined) — lower, -9.5%
